# Tests used:
# Assay in all cases: DAPPL (digital affinity profiling via proximity ligation, sequencing); 10 mM Tris-HCl pH 7.5, 50 mM NaCl, 1 mM DTT, 4% glycerol, room temperature, 30 min; GST-TFs on glutathione beads, 16-mer random dsDNA library, 0.1% formaldehyde crosslink after washing; high values mean tight binding
# [1] = target: T1, FEV (Homo sapiens, UniProt Q99581 1-238); conditions: protein: recombinant; tags: N-terminal GST; dsDNA, one strand shown
# T1 sequence: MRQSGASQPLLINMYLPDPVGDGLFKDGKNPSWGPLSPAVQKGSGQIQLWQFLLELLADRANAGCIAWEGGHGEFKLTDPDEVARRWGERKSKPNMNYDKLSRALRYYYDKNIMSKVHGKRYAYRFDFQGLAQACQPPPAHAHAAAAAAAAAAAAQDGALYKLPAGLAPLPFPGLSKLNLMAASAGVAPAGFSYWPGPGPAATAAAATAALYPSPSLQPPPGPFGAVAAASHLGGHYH
# How it was run: (§1)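 The binding signal reported is, for every hexamer, its read frequency for a factor over its read frequency for the tag-only sample. Reads came from pools of yeast-expressed, GST-fused human transcription factors on glutathione beads, barcoded with DNA and mixed with that sample, which were incubated with 200 nmole of a random double-stranded 16-mer DNA library in Tris/NaCl/DTT/glycerol buffer at room temperature for 30 min. After washing, the pools were crosslinked with 0.1% formaldehyde, proximity-ligated with BsaI/T4 ligase for 1 h at 37 °C, PCR-amplified and sequenced on an Illumina NextSeq500.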
# [2] = target: ETV5 (Homo sapiens, UniProt P41161 1-510); conditions: protein: recombinant; tags: N-terminal GST; dsDNA, one strand shown
# How it was run: as §1
# [3] = target: HSF1 (Homo sapiens, UniProt Q00613 1-529); conditions: protein: recombinant; tags: N-terminal GST; chain copies: 3; dsDNA, one strand shown
# How it was run: as §1
# [4] = target: T2, SPIC (Homo sapiens, UniProt Q8N5J4 1-248); conditions: protein: recombinant; tags: N-terminal GST; dsDNA, one strand shown
# T2 sequence: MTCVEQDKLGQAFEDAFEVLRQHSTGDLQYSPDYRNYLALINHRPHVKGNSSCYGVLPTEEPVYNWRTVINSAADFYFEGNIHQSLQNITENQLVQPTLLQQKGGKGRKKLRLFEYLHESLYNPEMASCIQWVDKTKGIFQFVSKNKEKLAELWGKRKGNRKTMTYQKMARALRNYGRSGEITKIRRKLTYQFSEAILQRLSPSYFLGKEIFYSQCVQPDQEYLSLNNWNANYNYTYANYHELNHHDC
# How it was run: as §1
# [5] = target: ELF4 (Homo sapiens, UniProt Q99607 1-663); conditions: protein: recombinant; tags: N-terminal GST; dsDNA, one strand shown
# How it was run: as §1
# [6] = target: T3, ELK4 (Homo sapiens, UniProt P28324-2 1-405); conditions: protein: recombinant; tags: N-terminal GST; dsDNA, one strand shown
# T3 sequence: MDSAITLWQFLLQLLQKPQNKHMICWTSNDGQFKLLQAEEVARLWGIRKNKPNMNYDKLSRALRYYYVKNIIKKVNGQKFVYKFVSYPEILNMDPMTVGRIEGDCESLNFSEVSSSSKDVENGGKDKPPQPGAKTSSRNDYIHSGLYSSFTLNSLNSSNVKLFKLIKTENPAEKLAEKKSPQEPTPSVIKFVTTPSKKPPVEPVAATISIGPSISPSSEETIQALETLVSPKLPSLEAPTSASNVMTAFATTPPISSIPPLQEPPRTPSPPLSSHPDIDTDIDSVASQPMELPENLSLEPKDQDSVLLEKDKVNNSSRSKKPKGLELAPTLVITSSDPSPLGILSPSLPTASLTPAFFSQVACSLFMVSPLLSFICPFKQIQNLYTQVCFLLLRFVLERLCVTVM
# How it was run: as §1
# [7] = target: T4, ETV2 (Homo sapiens, UniProt O00321 1-342); conditions: protein: recombinant; tags: N-terminal GST; dsDNA, one strand shown
# T4 sequence: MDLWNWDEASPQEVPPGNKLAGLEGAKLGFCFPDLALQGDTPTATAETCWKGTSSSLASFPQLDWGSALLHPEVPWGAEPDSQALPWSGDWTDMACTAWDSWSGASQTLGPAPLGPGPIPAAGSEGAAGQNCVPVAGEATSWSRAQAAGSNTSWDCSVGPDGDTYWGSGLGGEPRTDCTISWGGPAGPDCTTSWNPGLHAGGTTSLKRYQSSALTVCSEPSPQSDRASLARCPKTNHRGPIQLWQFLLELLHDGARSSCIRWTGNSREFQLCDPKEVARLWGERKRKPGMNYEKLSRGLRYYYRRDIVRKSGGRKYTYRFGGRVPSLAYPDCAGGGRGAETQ
# How it was run: as §1
# [8] = target: T5, ELF3 (Homo sapiens, UniProt P78545 1-371); conditions: protein: recombinant; tags: N-terminal GST; dsDNA, one strand shown
# T5 sequence: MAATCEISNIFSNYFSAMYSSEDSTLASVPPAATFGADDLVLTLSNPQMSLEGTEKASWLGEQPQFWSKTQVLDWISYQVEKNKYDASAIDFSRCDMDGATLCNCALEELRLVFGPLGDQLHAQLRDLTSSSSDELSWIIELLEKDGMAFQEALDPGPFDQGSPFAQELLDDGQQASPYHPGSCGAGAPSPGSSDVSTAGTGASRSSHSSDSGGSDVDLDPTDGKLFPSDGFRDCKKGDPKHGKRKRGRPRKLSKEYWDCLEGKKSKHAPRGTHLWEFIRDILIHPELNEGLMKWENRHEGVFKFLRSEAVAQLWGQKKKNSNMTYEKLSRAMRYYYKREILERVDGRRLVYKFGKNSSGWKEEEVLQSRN
# How it was run: as §1
# [9] = target: ETV1 (Homo sapiens, UniProt P50549 1-477); conditions: protein: recombinant; tags: N-terminal GST; dsDNA, one strand shown
# How it was run: as §1
# Sequence of ELF4 (Q99607 whole entry): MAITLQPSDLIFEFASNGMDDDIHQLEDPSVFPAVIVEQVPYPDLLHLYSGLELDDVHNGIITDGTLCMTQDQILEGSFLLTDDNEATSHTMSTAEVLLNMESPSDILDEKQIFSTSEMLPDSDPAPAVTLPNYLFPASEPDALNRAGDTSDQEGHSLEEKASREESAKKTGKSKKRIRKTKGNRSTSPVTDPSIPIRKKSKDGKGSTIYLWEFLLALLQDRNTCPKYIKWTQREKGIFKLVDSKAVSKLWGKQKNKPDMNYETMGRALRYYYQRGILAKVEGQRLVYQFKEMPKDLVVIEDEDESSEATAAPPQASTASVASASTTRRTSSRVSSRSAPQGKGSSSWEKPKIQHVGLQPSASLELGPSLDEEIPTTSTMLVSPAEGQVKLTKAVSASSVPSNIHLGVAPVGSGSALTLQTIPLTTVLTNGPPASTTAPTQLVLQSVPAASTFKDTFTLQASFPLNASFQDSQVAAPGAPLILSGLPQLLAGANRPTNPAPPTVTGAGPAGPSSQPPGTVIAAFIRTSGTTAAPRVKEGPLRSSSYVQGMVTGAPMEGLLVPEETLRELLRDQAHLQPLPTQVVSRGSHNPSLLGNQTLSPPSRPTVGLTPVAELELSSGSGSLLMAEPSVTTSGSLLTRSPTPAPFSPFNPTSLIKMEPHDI
# Sequence of HSF1 (Q00613 whole entry): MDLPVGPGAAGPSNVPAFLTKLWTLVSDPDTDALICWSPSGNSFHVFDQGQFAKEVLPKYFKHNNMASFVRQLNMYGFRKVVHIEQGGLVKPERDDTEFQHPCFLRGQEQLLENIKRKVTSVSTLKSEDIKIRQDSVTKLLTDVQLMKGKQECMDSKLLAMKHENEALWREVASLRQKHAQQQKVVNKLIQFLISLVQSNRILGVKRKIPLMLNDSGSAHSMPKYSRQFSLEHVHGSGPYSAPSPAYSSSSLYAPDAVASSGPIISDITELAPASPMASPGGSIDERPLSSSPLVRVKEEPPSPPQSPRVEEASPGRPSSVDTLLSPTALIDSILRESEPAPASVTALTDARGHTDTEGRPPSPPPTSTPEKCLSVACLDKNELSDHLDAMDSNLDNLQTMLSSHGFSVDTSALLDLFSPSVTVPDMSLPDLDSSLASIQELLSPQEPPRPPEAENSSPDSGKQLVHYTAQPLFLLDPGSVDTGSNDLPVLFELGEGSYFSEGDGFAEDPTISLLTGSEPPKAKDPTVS
# Sequence of ETV1 (P50549 whole entry): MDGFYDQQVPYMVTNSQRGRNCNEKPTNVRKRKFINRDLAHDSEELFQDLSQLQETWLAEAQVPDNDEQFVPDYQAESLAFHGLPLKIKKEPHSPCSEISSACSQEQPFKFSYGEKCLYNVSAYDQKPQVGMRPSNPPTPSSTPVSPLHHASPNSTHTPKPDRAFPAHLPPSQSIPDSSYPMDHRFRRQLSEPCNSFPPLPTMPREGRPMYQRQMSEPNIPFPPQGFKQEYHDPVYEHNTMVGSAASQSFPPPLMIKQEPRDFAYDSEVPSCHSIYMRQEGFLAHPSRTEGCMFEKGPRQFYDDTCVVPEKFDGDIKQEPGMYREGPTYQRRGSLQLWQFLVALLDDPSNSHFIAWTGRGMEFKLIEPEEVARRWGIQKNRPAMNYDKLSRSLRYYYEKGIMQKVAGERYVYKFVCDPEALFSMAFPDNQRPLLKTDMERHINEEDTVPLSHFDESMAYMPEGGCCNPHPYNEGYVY
# Sequence of ETV5 (P41161 whole entry): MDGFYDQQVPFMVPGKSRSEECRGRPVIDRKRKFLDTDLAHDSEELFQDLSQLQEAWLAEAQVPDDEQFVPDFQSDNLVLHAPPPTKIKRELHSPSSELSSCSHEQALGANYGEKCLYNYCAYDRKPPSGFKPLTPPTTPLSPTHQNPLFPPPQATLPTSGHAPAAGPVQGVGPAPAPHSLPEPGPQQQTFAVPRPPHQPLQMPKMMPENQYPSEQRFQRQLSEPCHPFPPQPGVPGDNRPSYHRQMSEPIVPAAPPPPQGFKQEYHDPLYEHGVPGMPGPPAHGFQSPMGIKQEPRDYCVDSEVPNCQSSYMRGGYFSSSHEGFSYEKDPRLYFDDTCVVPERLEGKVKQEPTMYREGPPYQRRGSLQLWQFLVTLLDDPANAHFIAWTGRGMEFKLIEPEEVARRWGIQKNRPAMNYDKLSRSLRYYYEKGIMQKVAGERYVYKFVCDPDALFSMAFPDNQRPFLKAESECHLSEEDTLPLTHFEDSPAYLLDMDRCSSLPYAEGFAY
sequence,measurement,setting,value
GGCACT,binding signal,[1],"1.46 fold enrichment (6-mer frequency, TF over GST control)"
same,binding signal,[2],"1.32 fold enrichment (6-mer frequency, TF over GST control)"
same,binding signal,[3],"1.03 fold enrichment (6-mer frequency, TF over GST control)"
same,binding signal,[4],"1.24 fold enrichment (6-mer frequency, TF over GST control)"
same,binding signal,[5],"1.26 fold enrichment (6-mer frequency, TF over GST control)"
same,binding signal,[6],"1.28 fold enrichment (6-mer frequency, TF over GST control)"
same,binding signal,[7],"1.19 fold enrichment (6-mer frequency, TF over GST control)"
same,binding signal,[8],"1.29 fold enrichment (6-mer frequency, TF over GST control)"
same,binding signal,[9],"1.38 fold enrichment (6-mer frequency, TF over GST control)"
